This passage reports composite z-score, composite Z-score and z-score results from PubChem BioAssay.

One test concerns the target Albumin (Bos taurus) (UniProt P02769). Briefly: bovine serum albumin binders on microarray, profiling panel, artefact control for SMM control protein annotation, biochemical, small-molecule microarray, Alexa647 label, 635/667 nm fluorescence (AID 1118).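 Note: score merges 667 nm emission intensity and signal-to-noise per printed compound spot.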 The note with it: BSA-A647 binding, fluorescence 635 nm, higher = more signal.
Test [1] can be described thus: small-molecule microarray binders of probe aXIP, primary screen, biochemical, NeuroSMM set, 635/667 nm fluorescence (AID 1119).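 Note: probe is the protein aXip251-270 applied at 1 µg/mL to compound-printed slides; binding of probe to printed compounds measured as 667 nm fluorescence plus signal to noise.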 The note with it: higher = more signal, called active from +8 up or from −8 down.
Test [2] in a line: small-molecule binders of probe aNOTCH3, primary screen, biochemical, small-molecule microarray, 635/667 nm fluorescence (AID 1120).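 Note: probe is a biotin-tagged antibody raised against NOTCH3 rather than NOTCH3 protein; score merges spot fluorescence near 667 nm with spot signal to noise.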 The settings on record: higher = more signal.
A short description of test [3]: small-molecule binders of probe aNOTCH2, primary screen, biochemical, small-molecule microarray, 635/667 nm fluorescence (AID 1121).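 Note: score merges feature fluorescence read at 667 nm with its signal to noise.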 The note with it: higher = more signal.
For test [4], the target named is Carbonic anhydrase 2 (Homo sapiens) (UniProt P00918). The experiment in a line: CAII small-molecule binders, profiling panel, biochemical, small-molecule microarray, Alexa647-labelled CAII (AID 1122). The note with it: CAII-A647 binding fluorescence, higher = more signal.
Test [5] is described as follows: COS7 lysate on small-molecule microarray, probe aHis, 635 nm (AID 1123).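 Note: z-score combines 667nm fluorescence intensity with signal-to-noise per printed compound spot.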 The settings on record: COS7 cell lysate, fluorescence, higher = more signal.
The nature of test [6]: compound binding in COS7 lysate, probe aLAP1, primary screen, cell lysate, small-molecule microarray (AID 1124).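 Note: lysate comes from COS7 cells expressing LAP1 and is applied at 0.3 µg/mL; score merges spot fluorescence near 667 nm with signal-to-noise over triplicate slides.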 The settings on record: probe aLAP1, fluorescence, higher = more signal.
For a further test, the system named is Sam68 (KHDRBS1). Briefly: Sam68 small-molecule binders, primary screen, biochemical, small-molecule microarray, 635 nm fluorescence (AID 1125).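 Note: score merges 667 nm channel intensity with signal to noise over triplicate slides.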 The settings on record: small-molecule microarray binding, higher = more signal.
In test [7] the test system is Chordin-like protein 2 (CHRDL2). The experiment in a line: CHRDL2 small-molecule binders, primary screen, biochemical, small-molecule microarray, 635 nm fluorescence (AID 1126).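 Note: printed compound slides probed with Chrdl2 protein at 4 µg/mL for 1 h at 4 C; score merges 667 nm emission intensity with signal to noise over three replicate slides.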 The note with it: small-molecule microarray binding, fluorescence 635 nm; higher = more signal.
Test [8] addresses Concanavalin-A (Canavalia ensiformis) (UniProt P02866). Briefly: ConA small-molecule binders, primary screen, artefact control for SMM control protein annotation, biochemical, small-molecule microarray, Alexa647 label, 635 nm (AID 1127).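 Note: z combines 667 nm emission intensity with signal-to-noise across three replicate slides.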 The note with it: ConA-A647 binding fluorescence, higher = more signal.
Test [9] is described as follows: anti-His antibody binders, primary screen, artefact control for SMM control protein annotation, biochemical, small-molecule microarray, 635 nm fluorescence (AID 1128).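 Note: score merges feature fluorescence with signal-to-noise for each printed compound spot.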 The settings on record: anti-His Alexa647 antibody binding, higher = more signal.
The subject of test [10] is Human papillomavirus type 1a E7 protein (residues 1-88). The experiment in a line: HPV1a E7 small-molecule binders, primary screen, biochemical, small-molecule microarray, residues 1-88, 635 nm (AID 1129). The note with it: small-molecule microarray binding, fluorescence 635 nm; higher = more signal.
The target of test [11] is Focal adhesion kinase 1 (Homo sapiens) (UniProt Q05397). The experiment in a line: small-molecule microarray binders of FAK, primary screen, biochemical, 635/667 nm fluorescence, BSA, DTT (AID 1130).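 Note: composite of spot emission at 667 nm and signal to noise over triplicate slides.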 The settings on record: PTK2 binding, 635 nm fluorescence, higher = more signal.
Focal adhesion kinase 1 (Homo sapiens), sequence (Q05397 whole entry, looked up): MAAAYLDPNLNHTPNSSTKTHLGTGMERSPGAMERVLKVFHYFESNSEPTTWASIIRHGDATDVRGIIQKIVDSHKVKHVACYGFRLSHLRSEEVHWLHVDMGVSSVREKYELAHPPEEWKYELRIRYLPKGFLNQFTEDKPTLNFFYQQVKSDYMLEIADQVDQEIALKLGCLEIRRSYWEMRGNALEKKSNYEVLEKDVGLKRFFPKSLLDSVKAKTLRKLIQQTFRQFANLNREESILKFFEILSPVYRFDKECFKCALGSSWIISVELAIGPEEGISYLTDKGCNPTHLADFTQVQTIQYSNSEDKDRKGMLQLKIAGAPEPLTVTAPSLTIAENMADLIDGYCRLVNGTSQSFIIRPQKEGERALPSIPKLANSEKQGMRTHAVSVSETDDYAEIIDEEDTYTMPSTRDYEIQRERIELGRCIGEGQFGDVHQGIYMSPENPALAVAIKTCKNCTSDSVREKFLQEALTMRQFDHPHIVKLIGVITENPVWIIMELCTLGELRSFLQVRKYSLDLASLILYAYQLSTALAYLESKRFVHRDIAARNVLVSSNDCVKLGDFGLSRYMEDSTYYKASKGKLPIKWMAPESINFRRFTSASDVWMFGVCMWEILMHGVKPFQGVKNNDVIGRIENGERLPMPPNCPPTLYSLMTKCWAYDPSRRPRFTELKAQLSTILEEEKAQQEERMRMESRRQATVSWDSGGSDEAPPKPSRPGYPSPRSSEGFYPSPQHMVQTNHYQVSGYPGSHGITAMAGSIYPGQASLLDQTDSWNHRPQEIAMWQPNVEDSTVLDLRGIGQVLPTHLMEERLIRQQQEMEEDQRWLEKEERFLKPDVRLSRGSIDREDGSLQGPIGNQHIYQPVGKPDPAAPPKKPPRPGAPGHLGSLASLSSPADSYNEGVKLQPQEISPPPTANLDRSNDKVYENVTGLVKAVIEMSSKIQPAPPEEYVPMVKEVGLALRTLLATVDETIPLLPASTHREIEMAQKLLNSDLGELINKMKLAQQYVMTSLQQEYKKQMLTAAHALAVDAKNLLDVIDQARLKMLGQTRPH
Test [12] relates to Fibrinogen (Alexa647-labelled). The experiment in a line: fibrinogen binders on compound microarrays, profiling panel, artefact control for SMM control-protein annotation, biochemical, small-molecule microarray, 635/667 nm fluorescence (AID 1131).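 Note: z-score merges 667 nm fluorescence with per-spot signal-to-noise over triplicate slides.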 The settings on record: fibrinogen-A647 binding fluorescence, higher = more signal.
Test [13] deals with Follistatin (Homo sapiens) (UniProt P19883). Briefly: follistatin binders on small-molecule microarrays, primary screen, biochemical, small-molecule microarray, 635/667 nm fluorescence (AID 1132). The settings on record: FST binding, 635 nm fluorescence, higher = more signal.
Follistatin (Homo sapiens), sequence (P19883 whole entry, looked up): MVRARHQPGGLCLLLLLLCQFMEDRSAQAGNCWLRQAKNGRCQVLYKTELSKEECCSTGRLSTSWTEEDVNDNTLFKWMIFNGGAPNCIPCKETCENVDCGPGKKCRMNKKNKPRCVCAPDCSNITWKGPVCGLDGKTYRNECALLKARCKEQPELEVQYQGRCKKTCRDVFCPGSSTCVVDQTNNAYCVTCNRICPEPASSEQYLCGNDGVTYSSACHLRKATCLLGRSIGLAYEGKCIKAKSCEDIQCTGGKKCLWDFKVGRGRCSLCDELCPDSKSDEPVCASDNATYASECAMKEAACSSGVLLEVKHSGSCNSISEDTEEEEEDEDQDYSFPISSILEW
Test [14] concerns the target Fibroblast growth factor 2 (Homo sapiens) (UniProt P09038). The experiment in a line: FGF2 binders on small-molecule microarrays, primary screen, biochemical, small-molecule microarray, 635/667 nm fluorescence (AID 1133). The note with it: small-molecule microarray binding, FGF2, fluorescence 635/667; higher = more signal.
A short description of test [15]: mitochondrial membrane potential change in A549 cells, profiling panel, cell-based, JC-1 fluorescence, basal, 24 h, 100 nL (AID 1138).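 Note: A549 lung adenocarcinoma cells under basal conditions with no added stimulus; test concentration not given here.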 The note with it: higher = more signal.
The next test relates to Lefty1. The experiment in a line: Lefty1 binders on small-molecule microarrays, primary screen, biochemical, small-molecule microarray, 635/667 nm fluorescence (AID 1139). The note with it: small-molecule microarray binding, fluorescence 635/667; higher = more signal.
In test [16] the test system is wheat germ agglutinin (Triticum aestivum), Alexa647-labelled. The experiment in a line: wheat germ agglutinin binders on compound microarrays, profiling panel, artefact control for SMM control-protein annotation, biochemical, small-molecule microarray, 635/667 nm fluorescence (AID 1140).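 Note: score merges 667 nm feature emission with signal to noise over triplicate slides.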 The note with it: WGA-A647 binding, 635 nm fluorescence, higher = more signal.
The target in test [17] is Luciferin 4-monooxygenase (Photinus pyralis) (UniProt P08659). Briefly: firefly luciferase enzyme inhibitors, primary screen, biochemical, luminescence, purified enzyme, 2006 set (AID 1141).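 Note: cell-free assay with purified firefly luciferase at 100 ng per well in PBS; test concentration not given here.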 The settings on record: SteadyGlo luminescence, 30 min, higher = more signal, called active from +8 up or from −8 down.
Luciferin 4-monooxygenase (Photinus pyralis), sequence (P08659 whole entry, looked up): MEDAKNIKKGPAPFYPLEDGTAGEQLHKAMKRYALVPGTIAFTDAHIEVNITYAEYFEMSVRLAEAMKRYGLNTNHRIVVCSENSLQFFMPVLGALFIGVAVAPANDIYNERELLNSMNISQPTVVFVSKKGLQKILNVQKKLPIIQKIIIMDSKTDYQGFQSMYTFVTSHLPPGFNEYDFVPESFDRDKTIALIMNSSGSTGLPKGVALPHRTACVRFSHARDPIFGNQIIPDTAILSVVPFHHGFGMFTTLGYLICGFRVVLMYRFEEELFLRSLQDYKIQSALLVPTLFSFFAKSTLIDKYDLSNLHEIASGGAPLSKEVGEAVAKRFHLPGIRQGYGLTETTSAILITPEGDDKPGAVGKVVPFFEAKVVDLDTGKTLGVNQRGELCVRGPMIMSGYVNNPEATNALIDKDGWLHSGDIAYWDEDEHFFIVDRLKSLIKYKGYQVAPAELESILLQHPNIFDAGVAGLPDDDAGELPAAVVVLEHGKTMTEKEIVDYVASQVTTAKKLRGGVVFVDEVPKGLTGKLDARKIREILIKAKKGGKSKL

Molecules are shown by their SMILES. Calls of active or inactive are those of the source.

Concanavalin-A (Canavalia ensiformis), sequence (P02866 whole entry, looked up): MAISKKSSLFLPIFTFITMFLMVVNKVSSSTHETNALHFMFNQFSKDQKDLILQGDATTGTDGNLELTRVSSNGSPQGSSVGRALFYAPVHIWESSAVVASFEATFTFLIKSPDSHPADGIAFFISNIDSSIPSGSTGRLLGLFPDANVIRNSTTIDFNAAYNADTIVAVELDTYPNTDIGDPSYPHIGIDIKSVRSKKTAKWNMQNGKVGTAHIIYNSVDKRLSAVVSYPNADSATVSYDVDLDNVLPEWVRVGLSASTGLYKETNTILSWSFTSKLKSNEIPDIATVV
Fibroblast growth factor 2 (Homo sapiens), sequence (P09038 whole entry, looked up): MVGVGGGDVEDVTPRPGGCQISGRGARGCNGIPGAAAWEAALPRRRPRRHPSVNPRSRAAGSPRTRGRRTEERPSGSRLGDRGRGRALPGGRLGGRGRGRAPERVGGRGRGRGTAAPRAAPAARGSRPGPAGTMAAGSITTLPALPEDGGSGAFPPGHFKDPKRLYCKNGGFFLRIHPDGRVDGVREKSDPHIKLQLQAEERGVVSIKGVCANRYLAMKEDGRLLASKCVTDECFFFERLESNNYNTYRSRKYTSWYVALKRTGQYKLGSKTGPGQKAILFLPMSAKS
Albumin (Bos taurus), sequence (P02769 whole entry, looked up): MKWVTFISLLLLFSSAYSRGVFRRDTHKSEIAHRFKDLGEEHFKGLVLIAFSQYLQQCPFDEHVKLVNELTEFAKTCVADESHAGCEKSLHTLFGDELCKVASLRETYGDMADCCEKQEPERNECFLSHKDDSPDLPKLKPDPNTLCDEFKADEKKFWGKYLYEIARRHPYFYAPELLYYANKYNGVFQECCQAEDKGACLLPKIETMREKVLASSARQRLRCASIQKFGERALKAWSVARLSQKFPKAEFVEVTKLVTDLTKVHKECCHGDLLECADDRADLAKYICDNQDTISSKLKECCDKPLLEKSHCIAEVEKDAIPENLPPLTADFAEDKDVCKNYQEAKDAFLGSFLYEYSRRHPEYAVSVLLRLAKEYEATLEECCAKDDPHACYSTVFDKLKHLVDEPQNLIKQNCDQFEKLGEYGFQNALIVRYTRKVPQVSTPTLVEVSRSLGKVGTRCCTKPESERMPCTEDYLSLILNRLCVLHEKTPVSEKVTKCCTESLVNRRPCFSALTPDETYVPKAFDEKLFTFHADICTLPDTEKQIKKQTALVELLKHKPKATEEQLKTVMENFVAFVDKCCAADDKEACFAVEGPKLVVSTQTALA

For `COCCOC(=O)N1C(=O)[C@@]2(c3ccccc31)[C@H](C(N)=O)[C@H]1C(=O)O[C@H](c3ccccc3)[C@H](c3ccccc3)N1[C@@H]2c1ccccc1OCCO`, the composite z-score in the test with Albumin (Bos taurus) was 0.834; in test [2], 0.198; in test [3] it was 0.0959; in test [4], 0.749; in test [5], 2.02; in test [6], 1.06. For the same compound, the composite z-score with Sam68 (KHDRBS1) amounted to 1.3; in test [7], 0.522; in test [8], 1.15; in test [9] it was 2.57; in [10] it was 1.08; in [11], 0.29. Besides, the composite z-score in [12] was determined as 0.882; in test [13], 1.3; in test [14] it was 0.894; in the test on Lefty1, 0.533; in test [16], 0.98. Further, the composite Z-score in test [1] was 0.839 (inactive). In addition, the z-score in test [15] was 0.431; in test [17], -1.25 (inactive).
Consider `COC(=O)[C@@H]1CCCN1C(=O)[C@@H](C)CO`, for which the composite z-score was 0.448 with Albumin (Bos taurus); 0.0042 in test [2]; -0.16 in test [3]; 0.192 in test [4]; 0.84 in [5]; -0.436 in test [6]. Besides, the composite z-score stood at 0.95 in the test with Sam68 (KHDRBS1); 0.584 in test [7]; 0.873 in [8]; 0.933 in test [9]; 1.16 in [10]; 0.21 in [11]. Further, the composite z-score in test [12] was determined as 0.868; in test [13], 0.473; in test [14] it was 0.723; in the test with Lefty1 it was 0.29; in test [16], 1.15. Besides, in test [1], the composite Z-score is -0.505 (inactive). For the same compound, the z-score was -1.29 in test [15] and 0.09 (inactive) in [17].
As for `C#CCCCON=C1C[C@@H](O)[C@@H](O)[C@@H]2[C@@H]3C(=O)N(CCC(=O)OCC)C(=O)[C@@H]3CC[C@@H]12`, the composite z-score in the test with Albumin (Bos taurus) is 0.674; in [2], 0.0836; in test [3], -0.0404; in [4] it was -0.0544; in [5], 0.166; in test [6], 1.05. For the same compound, the composite z-score in the test on Sam68 (KHDRBS1) was -0.349; in [7] it was 0.715; in [8], -0.962; in test [9] it was -0.264; in test [10], -0.0592; in test [11], 0.934. Besides, the composite z-score was 0.211 in test [12]; -1.11 in test [13]; -0.823 in test [14]; -0.655 with Lefty1; 0.662 in test [16]. For the same compound, in test [1], the composite Z-score is -0.521 (inactive). The z-score in [15] was -0.139; in test [17], 0.224 (inactive).
As to `CC(C)=NOCc1cccc(-c2cc(-c3ccccc3)no2)c1`, the composite z-score was -0.0583 in the test with Albumin (Bos taurus); 0.062 in test [2]; -0.203 in test [3]; 0.257 in [4]; 0.686 in test [5]; 0.0499 in test [6]. Moreover, the composite z-score with Sam68 (KHDRBS1) was 1; in test [7], 0.564; in [8], 1.02; in test [9], 0.545; in test [10] it was 0.974; in test [11], 0.882. The composite z-score came to 0.464 in test [12]; 0.973 in [13]; 0.727 in [14]; 0.92 in the test with Lefty1; 0.848 in [16]. In test [1], the composite Z-score was 0.123 (inactive). Also, the z-score was 0.732 in [15] and -0.158 (inactive) in test [17].
Consider `CCOc1ccc(N2C(=O)/C(=C/C=C/c3ccccc3OC)S(=O)(=O)C2c2cccc([N+](=O)[O-])c2)cc1` (stereo not given), for which the composite z-score was 0.382 with Albumin (Bos taurus); 0.0762 in test [2]; -0.0793 in test [3]; -0.138 in test [4]; 0.13 in [5]; 0.32 in test [6]. The composite z-score in the test on Sam68 (KHDRBS1) is -0.319; in [7] it was 0.198; in [8], 0.133; in [9] it was -0.359; in test [10] it was 0.339; in test [11] it was 0.0604. Moreover, the composite z-score is 0.441 in test [12]; 0.475 in test [13]; 0.235 in test [14]; 0.23 in the test on Lefty1; 0.432 in test [16]. The composite Z-score in test [1] was -0.327 (inactive). Further, the figures for the z-score in test [15] and in [17] were 2.31 and -0.889 (inactive), respectively.
